Data as given in PubChem BioAssay (NCI).
About 83,000 compounds went through this panel and 20% of them were active in at least one assay; those are over-represented in the sample as a whole.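 48-hour exposure, single concentration, 96-well plates; percent growth endpoint where 0 means no net growth. Active: below 10.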 A number with no mark means an inactive call. The source made the active and inactive calls.

Key:
Experiment in all cases: NCI-60 one-dose screen, 48 h (100 = growth as untreated, 0 = no growth, -100 = all killed)
Settings in all cases: 10 µM unless noted
DU-145 prostate = tested on: DU-145 prostate
K-562 leukemia = tested on: K-562 leukemia
MALME-3M melanoma = tested on: MALME-3M melanoma
MDA-MB-231 breast = tested on: MDA-MB-231 breast
RXF 393 renal = tested on: RXF 393 renal
SF-268 CNS = tested on: SF-268 CNS
SF-539 CNS = tested on: SF-539 CNS
UACC-257 melanoma = tested on: UACC-257 melanoma
M14 melanoma = tested on: M14 melanoma
HCT-15 colon = tested on: HCT-15 colon
HT29 colon = tested on: HT29 colon
SNB-75 CNS = tested on: SNB-75 CNS
SNB-19 CNS = tested on: SNB-19 CNS
PC-3 prostate = tested on: PC-3 prostate
SK-MEL-5 melanoma = tested on: SK-MEL-5 melanoma
UACC-62 melanoma = tested on: UACC-62 melanoma
LOX IMVI melanoma = tested on: LOX IMVI melanoma
SK-MEL-28 melanoma = tested on: SK-MEL-28 melanoma
U251 CNS = tested on: U251 CNS

Structure (SMILES)	growth (DU-145 prostate) [%]	growth (K-562 leukemia)	growth (MALME-3M melanoma)	growth (MDA-MB-231 breast)	growth (RXF 393 renal)	growth (SF-268 CNS)	growth (SF-539 CNS)	growth (UACC-257 melanoma)	growth (M14 melanoma)	growth (HCT-15 colon)	growth (HT29 colon)	growth (SNB-75 CNS)	growth (SNB-19 CNS) [%]	growth (PC-3 prostate)	growth (SK-MEL-5 melanoma)	growth (UACC-62 melanoma) [%]	growth (LOX IMVI melanoma)	growth (SK-MEL-28 melanoma) [%]	growth (U251 CNS)
O=C(CN1CCN(c2ccccc2)CC1)N1CCN(c2nnc(-c3ccc(Cl)cc3)c(-c3ccc(Cl)cc3)n2)CC1	76	22.4%	126%	76.4%	49.9%	65.2%	60.2%	61.6%	69.5%	45.4%	32.3%	66.8%	82.1	26.6%	44.2%	63.1	64.6%	81.9	
O=C(NCC(c1ccsc1)N1CCCCCC1)c1ccc(C(F)(F)F)cc1 (centres undefined)	105	83.7%	98.5%	85.1%	85.7%	98.3%	108%	108%	93%	100%		87.6%	87.9	88.5%	94.9%	99.1	78.9%	110	90.7%
Brc1cccc(-n2ncc3c(Nc4ccc(-c5nnc(-c6ccccc6)o5)cc4)ncnc32)c1	111	110%	110%	93.5%	92.9%	98.6%	95.9%	108%	108%	101%		92.3%	102	95.1%	98.7%	93.3	93.3%	112	103%
C=CCn1c(C)nc2cc(Nc3nc(Nc4ccc5nc(C)n(CC=C)c5c4)nc4ccccc34)ccc21	115	102%	94.5%	90%	124%	113%	98.6%	102%	109%	107%		90.8%	100	95.8%	99.7%	95.8	93.3%	106	94.4%
COc1ccc(-c2nc3ccc(Cc4ccc5nc(-c6ccc(OC)cc6)[nH]c5c4)cc3[nH]2)cc1	64.6	13.4%	-13.1% (active)	17.3%	93.9%	6.83% (active)	56.6%	-20% (active)	40.1%	77.1%	44.2%	92.9%	49	43.3%	13.5%	38.2	15.7%	82.3	
c1ccc(C(Nc2ccccn2)(c2ccccc2)c2ccccc2)cc1	85.6	56%	109%	66.8%	82.9%	99.5%	86.4%	97.4%	87.9%	74.1%		74.8%	77.5	39.1%	70.3%	59.3	100%	98.5	84.3%
Cn1nc(C(F)(F)F)cc1-c1c[nH]c(OCc2ccc(Cl)cc2)c(-c2ccc(Cl)c(C(F)(F)F)c2)c1=O	15.7	8.64% (active)	-24.2% (active)	-29% (active)	-21.9% (active)	8.48% (active)	-11.4% (active)	4.21% (active)	1.49% (active)	6.6% (active)	5.99% (active)	-6.2% (active)	21.1	5% (active)	-63.9% (active)		7.07% (active)	10.1	8.33% (active)
Cc1c(C)c(C)c([N+](=O)[O-])c([N+](=O)[O-])c1C	92.2	119%	90.1%	79.3%	107%	93%	92%	103%	104%	94%	102%	111%	95.4	84%	99.3%		95.9%	104	101%
